# AI-2 QS mod: Vibrio harveyi AI-2 quorum sensing modulation; Vibrio harveyi JMH597 AI-2 luminescence/OD600 ratio, 9 h; stronger effect = lower value; strain lacks LuxN and CqsS sensors; 0 = neutral-control median; activity change, % at 7.5 µM; actives 0.4% (n = 300,000); in the data active means activity change below about -75%, passing the limit was not always enough; inconclusive means no clear call, values can overlap the other calls;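 further: luminescence divided by OD600 gain over 9 h not by final OD600 alone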
# CHT block: inhibitors of human choline transporter CHT; CHT-expressing cells, membrane potential dye, choline response; stronger effect = lower value; B-score at 10 µM; actives 0.86% (n = 310,000); AID 488975;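 active means B-score over 3 SD under the library average, and starting fluorescence ratio not unusually high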;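 further: choline stimulus applied at its EC90 after an EC20 pre-addition; B-score computed on integrated fluorescence ratio after choline addition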
# CHT PAM: allosteric activators of human choline transporter CHT. actives 0.49% (n = 310,000). AID 488977. B-score at 10 µM. Q9GZV3. CHT-expressing cells, membrane potential dye, choline EC20; stronger effect = higher value; LV-AA mutant CHT in HEK293 cells;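 active means initial fluorescence not abnormally high and integrated response B-score, plate-corrected, over 3 SD above library mean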
# PREPL inhibitor: inhibits the human prolyl oligopeptidase-like enzyme; Q4J6C6; recombinant PREPL, fluorescence polarization activity-based probe; inhibition, % at 5.96 µM; actives 0.68% (n = 320,000); AID 2751; in the data active means inhibition above about 43%;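 further: 0% = enzyme with DMSO and 100% = wells lacking enzyme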
# Target sequence (Q4J6C6 whole entry, looked up): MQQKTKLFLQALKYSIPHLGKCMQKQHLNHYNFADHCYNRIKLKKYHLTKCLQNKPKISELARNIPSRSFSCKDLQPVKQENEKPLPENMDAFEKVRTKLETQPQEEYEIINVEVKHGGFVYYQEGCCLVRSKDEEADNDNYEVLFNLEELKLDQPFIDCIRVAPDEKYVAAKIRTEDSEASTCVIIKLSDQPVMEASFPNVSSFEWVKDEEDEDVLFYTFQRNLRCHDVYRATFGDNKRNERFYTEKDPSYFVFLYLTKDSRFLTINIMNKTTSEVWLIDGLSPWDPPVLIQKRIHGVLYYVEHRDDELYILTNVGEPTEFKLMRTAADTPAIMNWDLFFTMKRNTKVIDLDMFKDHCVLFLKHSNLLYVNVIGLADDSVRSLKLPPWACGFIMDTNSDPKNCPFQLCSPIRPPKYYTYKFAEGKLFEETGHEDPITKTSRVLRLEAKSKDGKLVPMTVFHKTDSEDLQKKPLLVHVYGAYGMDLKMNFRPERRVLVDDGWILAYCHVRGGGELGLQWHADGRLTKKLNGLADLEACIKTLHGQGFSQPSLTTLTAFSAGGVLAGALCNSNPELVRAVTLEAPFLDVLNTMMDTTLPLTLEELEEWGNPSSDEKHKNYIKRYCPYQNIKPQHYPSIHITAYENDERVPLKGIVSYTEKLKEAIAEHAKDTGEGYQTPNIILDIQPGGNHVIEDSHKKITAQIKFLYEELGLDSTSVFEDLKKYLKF
# ALR H2O2 inh: inhibitors of human sulfhydryl oxidase ALR; inhibition, % (no concentration beside the values); purified ALR, DTT oxidation, H2O2 HRP-luminol luminescence; AID 485317; actives 3.8% (n = 290,000); P55789;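 active means mean replicate inhibition above about 79%, with every replicate also reaching it, limit read from the data; inconclusive means only one of the two criteria met; inactive means mean below limit and not every replicate reaching it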
# CHT inh conf: human CHT inhibition, confirmatory screen. shares compounds with CHT block. CHT-expressing cells, choline membrane potential dye; LV-to-AA substituted CHT, HEK293 cells. CHT activity remaining % of control (stronger effect = lower value), % at 10 µM. actives 70% (n = 2,400). AID 493221;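 active means choline transporter activity left, mean of duplicates at 10 µM, below buffer-only control mean minus 3 SD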;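 further: depolarization triggered by choline at its EC90 following an EC20 pre-addition; 0% = hemicholinium-3 full block and 100% = buffer-only control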
# HEK293 CHT ctr: activity in parental HEK293 cells lacking CHT; shares compounds with CHT block; membrane potential dye, choline response; active = decrease or increase beyond buffer ±3SD; actives 4% (n = 2,400); membrane potential ratio readout (active if shifted either direction beyond buffer ±3SD; no single direction) at 10 µM;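 further: parental cells lack the transporter so any hit is non-specific; ratio is peak minus trough fluorescence over baseline after EC90 choline challenge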
# CHT activ conf: human CHT activation, confirmatory screen; shares compounds with CHT PAM; CHT-expressing cells, membrane potential dye fluorescence (FDSS); % of choline EC20–EC90 response window; HEK293 expressing CHT LV-AA mutant; choline added at its EC20; activation, % at 10 µM; actives 91% (n = 2,500); AID 504833;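 active means primary screen active, with duplicate mean activation above negative control mean plus 3 SD, cut at about 11% in these data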
# HEK293 MP dye: counter-screen for CHT activators: effect in parental HEK293 cells; shares compounds with CHT PAM; membrane potential dye fluorescence (FDSS); measured after EC20 choline addition; ratio readout change at 10 µM, hits read low; actives 62% (n = 2,500);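 active means duplicate-averaged ratio beyond 3 SD from buffer wells, up or down, though filed actives are nearly all decreases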
# * = called active by the depositor; i = inactive; ? = inconclusive; nt = no result shown. In the library only some 5% were active in any assay of this set; here they are far more common.
SMILES,AI-2 QS mod,CHT block,CHT PAM,PREPL inhibitor,ALR H2O2 inh,CHT inh conf,HEK293 CHT ctr,others
Cc1ccc(C(=O)NC(=S)Nc2ccc3[nH]c(=O)[nH]c3c2)cc1,17.3,i,i,5.6,3.4,nt,nt,
Cn1c(=O)[nH]c(Nc2ccc(F)cc2)c([N+](=O)[O-])c1=O,15.4,i,i,1.7,5.2,nt,nt,
COc1cc(C(=O)N/N=C(\Cc2ncc[nH]2)c2ccccc2)cc(OC)c1OC,-9.3,i,i,9.7,20.2,nt,nt,
O=S(=O)(Cc1ccccc1)Nc1ccccc1,12.0,i,i,0.7,-5.8,nt,nt,
Nc1nc(N)nc(-c2cccc(Cl)c2Cl)n1,nt,i,i,6.0,-3.7,nt,nt,
CCn1c(COc2ccc(OC)cc2)nc2ccccc21,24.1,-5.15*,i,6.0,-4.0,i,i,
COc1ccc(NS(=O)(=O)c2cc(NC(=O)c3ccc(=O)[nH]n3)ccc2C)cc1,nt,nt,nt,-9.4,1.0,nt,nt,
C=CCn1c(SCC(=O)c2ccc(O)c(O)c2)nnc1-c1cccc(C)c1,nt,nt,nt,15.8,70.0,nt,nt,
CCc1nnc(NC(=O)CSc2ncc(-c3ccccc3)n2C)s1,-13.8,-5.46*,i,15.6,-1.0,65.3%*,i,
CCCCN(CC)CCCNC(=O)c1cn(C)c(=O)c2c1c1ccccc1n2C,9.5,i,i,2.5,-7.8,nt,nt,
Cc1[nH]n(-c2ccccc2)c(=S)c1C=Nc1ccc([N+](=O)[O-])cc1,nt,i,i,-0.7,nt,nt,nt,
CCC(C)NCCOCCOc1ccccc1-c1ccccc1 (stereo unspecified),6.8,-5.78*,i,4.8,0.7,47.7%*,-15*,
Cn1cc(S(=O)(=O)N2CCCC2)cc1C(=O)O,nt,nt,nt,15.7,nt,nt,nt,
Fc1cccc(-c2cc3nc4c(c(N5CCC6(CC5)OCCO6)n3n2)CCCC4)c1,42.8,-7.79*,i,12.1,nt,i,i,
COc1ccc(-c2nn(-c3ccccc3)cc2C(=O)N2CCN(S(=O)(=O)c3cccc(F)c3)CC2)cc1,24.9,i,i,-22.9,9.9,nt,nt,
O=C(CCN1C(=O)/C(=C\c2cccc(Br)c2)SC1=S)NCCCN1CCOCC1,16.4,-5.6*,i,5.7,-7.7,69.0%*,i,
O=C(Nc1ccccc1)c1ccccc1NC(=O)[C@H]1CCCC[C@H]1C(=O)O,8.0,i,i,-2.8,5.4,nt,nt,
CC1CCC(NC(=O)Cn2c3c(c(-c4ccccc4Cl)cc2=O)CCC3)CC1 (stereo unspecified),19.9,-6.81*,i,-2.0,-63.4,45.6%*,i,
CN(NS(=O)(=O)c1ccc(Br)cc1)c1nc(C(F)(F)F)nc2ccccc12,25.8,-5.61*,i,9.0,-0.2,i,i,
CC(C)CN(C1CCS(=O)(=O)C1)S(=O)(=O)c1ccc(C(C)C)cc1 (stereo unspecified),4.5,i,i,6.5,-0.4,nt,nt,
O=C(CCS(=O)(=O)Cc1ccccc1)Nc1ncc([N+](=O)[O-])s1,8.0,i,i,6.9,-4.1,nt,nt,
CCOc1ccc(NC(=O)CSc2nnc(C)n2CC)cc1,-18.8,i,i,2.8,-6.6,nt,nt,
CCN(CC)CCCNC(=O)c1cn(CC)c2ccc(S(=O)(=O)N(C)C3CCCCC3)cc2c1=O,9.0,-5.73*,i,4.0,0.5,60.7%*,i,
NNc1nc2sc3c(c2c(=O)n1-c1ccccc1)CCCC3,25.4,i,i,11.4,13.0,nt,nt,
O=C(COc1ccccc1)Nc1c(C(=O)N2CCC(N3CCCCC3)CC2)oc2ccccc12,14.5,-7.48*,i,2.2,-4.7,36.7%*,3.69*,
SMILES,AI-2 QS mod,CHT block,CHT PAM,PREPL inhibitor,ALR H2O2 inh,CHT inh conf,HEK293 CHT ctr,others
CSCc1ccc(C(=O)N2CCCC(Nc3ccc(F)cc3)C2)o1 (stereo unspecified),3.7,-5.2*,i,21.1,98.2*,i,i,
O=C(NNC1=C(C(=O)C(F)(F)F)CCC1)c1cccc(Cl)c1,13.0,-9.77*,i,3.7,25.1,40.1%*,i,
CCCn1c(=O)c2c(nc3n2CCCN3CCc2ccc(OC)c(OC)c2)n(C)c1=O,-8.4,-5.17*,i,6.9,7.2,69.9%*,i,
O=C(CN1CCOCC1)N1CCN(S(=O)(=O)c2ccccc2)C1c1ccccc1 (stereo unspecified),20.9,-6.9*,i,1.9,-10.3,i,-9.76*,
CCOC(=O)N1CCN(CC(=O)N2CCC(C(N)=O)CC2)CC1,26.0,i,i,1.8,-2.0,nt,nt,
COc1cc(/C=C2\S/C(=N/S(=O)(=O)Cc3ccccc3)NC2=O)c([N+](=O)[O-])cc1OC,15.9,-4.95*,i,4.3,21.4,48.6%*,i,
Cn1c(=NCC(O)COc2ccccc2)sc2ccccc21 (stereo unspecified),-0.7,-18.8*,i,8.6,-3.7,8.9%*,i,
Cc1nccn1CC1CCc2c(c3ccccc3n2C)C1=O (stereo unspecified),9.2,-6.66*,i,3.1,-14.1,7.4%*,i,
CC(C)c1nc(SCC(=O)Nc2ccc([N+](=O)[O-])cc2Br)n[nH]1,26.7,-5.85*,i,11.0,-34.3,i,i,
Cc1cccc(N(C)S(=O)(=O)c2ccc(-c3cc(C)no3)s2)c1,-6.4,i,i,-32.5,-1.8,nt,nt,CHT activ conf=39.4*;HEK293 MP dye=i
CCCCOC(=O)c1ccc(NC(=O)c2cc(Cl)c(Cl)cc2C(=O)O)cc1,21.3,-5.26*,i,2.5,32.0,61.1%*,i,
CC(C)(C(=O)c1cccnc1)c1cccnc1,-6.6,i,i,-4.8,3.3,nt,nt,
Cc1ccc(OCC(=O)NNC(=O)CCC(=O)NCc2ccccc2)cc1,18.9,i,i,4.7,2.7,nt,nt,
COc1ccc(/C=C/C(=O)Oc2ccc(C)c(C)c2)cc1OC,1.3,i,i,6.8,-2.7,nt,nt,
Cc1nnc(SCC(=O)Nc2ccccc2)[nH]c1=O,4.0,i,i,12.7,-1.9,nt,nt,

# High-throughput results from PubChem BioAssay.
